# Measurements published in PubChem BioAssay AID504834 (National Center for Advancing Translational Sciences (NCATS), 2011).
# Screen size: about 320,000 compounds; about 22,000 (6.9%) were called active. Not shown: some 27% with an inconclusive outcome. Many of the other results were omitted from the sample, so actives are more common in it than they were. A number with no mark means an inactive call. Calls come from the whole dose curve; as a rule, active = well fitted inhibition curve with a large enough effect; inconclusive = small, poorly fitted or top-dose-only effect, or another doubt; inactive = no such curve, though single readings can be large or run the other way.
# Test: Primary qHTS for delayed death inhibitors of the malarial parasite plastid, 96 hour incubation
# Conditions: P. falciparum luciferase reporter growth; series mostly up to 28.7 µM; activity change, negative = inhibition: at the top concentration
# Outline: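 Cell-based qHTS: luciferase-tagged P. falciparum in erythrocytes (2% hematocrit, 0.05% parasitemia final) incubated with compounds for 96 hours, 37 C, 5% CO2; luciferase detection reagent then added and luminescence measured.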
# % is set by controls: 0 for no effect and ±100 for the full control effect; potency is the fitted concentration of half-maximal effect.
Compound,"activity change, negative = inhibition",Potency
CCN(C(=O)Cc1c(C(=O)O)n(CC)c2ccccc12)c1ccccc1C,41.7%,–
CCc1ccc(S(=O)(=O)Nc2cc3c(cc2N2CCCCC2)n(C)c(=O)c(=O)n3C)cc1,12.4%,–
CN1CCN(c2ncc3c(n2)CC(c2ccccc2F)CC3=O)CC1 (centres undefined),40.8%,–
O=c1oc2c(CN3CCCCC3)c(O)ccc2c2c1CCCCC2,–,10.4 µM (active)
CCC(C)CCN1CCN=C1N(C)C (centres undefined),51.7%,–
CN=C1S/C(=C\c2c(OC)cc(OC)cc2OC)C(=O)N1C,14.8%,–
COC(=O)c1c(C)[nH]c(C(=O)NCCc2ccc(S(N)(=O)=O)cc2)c1C,10.3%,–
Cn1ccsc1=NC(=O)c1cc(S(=O)(=O)N2CCOCC2)ccc1Cl,-14.7%,–
CCCNC(=O)C(=O)Nc1cc2c3c(c1)CCC(=O)N3CCC2,28.4%,–
O=C(Cc1ccccc1Cl)N1CCN(c2ccccn2)CC1,1.61%,–
CS(=O)(=O)Nc1ccccc1N=C(c1ccccc1)c1ccccc1,3.7%,–
CCOC(=O)c1ccc(NC(=S)Nc2cc(C)cc(C)n2)cc1,28.8%,–
CC1=C(C(=O)OCc2ccccc2)C(c2ccc(C(F)(F)F)cc2)NC(=O)N1CCCCCC(=O)O (centres undefined),–,13.1 µM (active)
CCCCn1c(N)c(N2CCOCC2)c(=O)n(CC(=O)NCCc2ccccc2)c1=O,15.5%,–
COc1ccc2nc(SCC(=O)Nc3c(C)cc(C)cc3C)[nH]c2c1,0%,–
CCOc1ccc(C(=O)Nc2ccc(S(=O)(=O)Nc3cc(C)on3)cc2)cc1,–,2.94 µM (active)
Cc1ccc(C)c(OCC(=O)NNC(=O)C2CCC2)c1,23.9%,–
Cc1nn2c(=O)cc(COC(=O)c3ccc(NC(=O)C(C)(C)C)cc3)nc2s1,-3.18%,–
COc1ccc(CCNC(=O)c2ccco2)cc1,–,7.38 µM (active)
COc1ccc(-n2nc(C(=O)NCC(=O)N3CCC(C(N)=O)CC3)c3ccccc3c2=O)cc1OC,32%,–
CC1COc2ccccc2N1C(=O)c1ccc(F)cc1 (centres undefined),3.37%,–
CN1CCN(Cc2nc3cc(NC(=O)COc4ccc([N+](=O)[O-])cc4)ccc3n2C)CC1,-17.9%,–
C/C(=N\NC(=O)c1ccc2ccccc2c1)c1cccnc1,18.6%,–
O=C(/C=C/c1ccc(F)cc1)NC(=S)NNC(=O)c1cccnc1,41%,–
O=C(CCc1nnc2ccc(NCc3ccco3)nn12)Nc1cc(F)ccc1F,-2.28%,–

Compound,"activity change, negative = inhibition",Potency
CC(=O)Nc1ccc(NC(=O)C2CCCN(S(=O)(=O)c3ccc(Cl)cc3)C2)cc1 (centres undefined),-29.5%,–
Cc1cccc(N2CC(C(=O)Nc3ccccc3N3CCCC3)CC2=O)c1C (centres undefined),–,5.22 µM (active)
N#Cc1cccc(OC(=O)c2ccc3c(=O)n4c(nc3c2)CCC4)c1,47.2%,–
CCOc1cc(C2C(C(=O)c3ccco3)=C(O)C(=O)N2Cc2ccccc2)ccc1O (centres undefined),10.9%,–
CC(=O)Nc1ccc(NC(=O)CSc2ncnc3c2cnn3Cc2ccccc2)cc1,20%,–
Cc1c(CCC(=O)O)c(=O)oc2c(C)c(OCc3ccccc3Cl)ccc12,56.3%,–
Nc1nnnn1/N=C/c1cccc(Br)c1,-28.6%,–
Cc1nc2c(-c3ccc(F)cc3)c(C)nn2c(C)c1CCC(=O)N1CCN(c2ccccn2)CC1,–,7.38 µM (active)
COc1ccc(-c2csc(Nc3ccccn3)n2)cc1,9.84%,–
COc1ccc(C(=O)N(Cc2ccccc2)c2ccc(C)cc2)cc1S(=O)(=O)N1CCOCC1,-68.2%,–
Cc1cc(C)c(C2C3=C(Nc4c2c(C)nn4-c2ccccn2)c2ccccc2C3=O)c(C)c1 (centres undefined),–,6.57 µM (active)
Cc1cccc(C)c1N1C(=O)CN(Cc2ccccc2)C1=S,23%,–
CCCCN(C(=O)C1=NN(c2cc(C)ccc2C)C(=O)CC1)c1c(N)n(CCC)c(=O)[nH]c1=O,-27.3%,–
CC1CCN(C(=O)/C(=C\c2ccccc2F)NC(=O)c2ccccc2)CC1,27.9%,–
O=C(NCCS(=O)(=O)N1CCN(c2ccc(F)cc2)CC1)c1ccc2c(c1)OCO2,23.3%,–
CCOc1ccc(CNC(=O)CCC(=O)N2CCSc3ccccc32)cc1,-23.6%,–
Cc1cc(NC(=O)CN2CCC(O)(c3cccc(F)c3)CC2)no1,0%,–
O=C(N/N=C/c1ccc2c(c1)OCO2)c1ccc(Cn2cc([N+](=O)[O-])cn2)o1,-6.78%,–
Nc1cc(N2CCCCCC2)c2nonc2c1[N+](=O)[O-],-10.3%,–
Cc1ccc(Cc2cnc(NC(=O)/C(C#N)=C/c3ccc(-c4cccc([N+](=O)[O-])c4)o3)s2)cc1,48.8%,–
CCOC(=O)N1CCN(Cc2nc3c(c(=O)n(C)c(=O)n3C)n2Cc2ccccc2)CC1,–,13.1 µM (active)
O=C(CN(c1ccc2c(c1)OCCO2)S(=O)(=O)c1ccccc1)Nc1ccc2c(c1)OCO2,209%,–
COc1ccc(C(CNC(=O)c2ccc(S(=O)(=O)Nc3ccccc3F)cc2)N(C)C)cc1 (centres undefined),-20%,–
CCOc1ccc2[nH]c(C(=O)N/N=C/c3cccc(OC)c3OC)cc2c1,17.8%,–
